Measured values published in the supplement of paper PMC10849652.
About 7,900 targets were measured; listed, in parts, are those with a hit and a random draw of the rest. About 0.6% of all pairs of compound and target were hits. A number with no mark means an inactive call.

Columns and labels:
Assay in all cases: log2 fold change, soluble protein after heating vs DMSO (PISA); higher = thermal stabilisation; K562 cells, 10 uM, 30 min; active = over 0.2 and 3.5 SD of the protein, either way, in both replicates (recomputed)
IRAK-1-4 Inhibitor I = compound: C1COCCN1CCN2C3=CC=CC=C3N=C2NC(=O)C4=CC(=CC=C4)[N+](=O)[O-] [IRAK-1-4 Inhibitor I]
In short: (§1)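 Thermal stability values are relative to control samples and come from duplicates. They are expressed as log2 fold changes. For measurement, K562 cells (2×10^6 cells/mL) received 10 μM compound for 30 min, and aliquots were heated for 3 min over 48°C-58°C, pooled, and extracted at 4°C in PBS with 0.5% NP-40. Soluble protein, the supernatant after 21,000xg for 90 min, was quantified by TMTpro 16plex LC-MS/MS with equalised channel sums.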

ibrutinib = compound: C=CC(=O)N1CCC[C@@H](n2nc(-c3ccc(Oc4ccccc4)cc3)c3c(N)ncnc32)C1 [ibrutinib]
In short: as §1

[1] = compound: CC(=O)c1cnc2ccc(-c3cc(Cl)c(O)c(Cl)c3)nc2c1N[C@H]1CC[C@H](CN(C)C)CC1
In short: as §1

ralimetinib = compound: CC(C)(C)Cn1c(N)nc2ccc(-c3[nH]c(C(C)(C)C)nc3-c3ccc(F)cc3)nc21 [ralimetinib]
In short: as §1

[2] = compound: CC(C)(O)CC(=O)NCCn1ccc2ncnc(Nc3ccc(Oc4cccc(C(F)(F)F)c4)c(Cl)c3)c21
In short: as §1

[3] = compound: CC(C)C1=C2N=C(C=C(N2N=C1)NCC3=CC=CC=C3)NCCCCCCN
In short: as §1

[4] = compound: CC(C)C[C@@H](C=O)NC(=O)[C@H](CC(C)C)NC(=O)[C@H](CC(C)C)NC(=O)OCc1ccccc1
In short: as §1

pinometostat = compound: CC(C)N(C[C@H]1O[C@@H](n2cnc3c(N)ncnc32)[C@H](O)[C@@H]1O)[C@H]1C[C@@H](CCc2nc3cc(C(C)(C)C)ccc3[nH]2)C1 [pinometostat]
In short: as §1

[5] = compound: CC1=C(C(CC(=O)N1)C2=CC=C(C=C2)C(F)(F)F)C(=O)NC3=C(C=C4C(=C3)C=NN4)F
In short: as §1

[6] = compound: CC1=C(C2=C(C=C1)C(=O)C3=CC=CC=C3N2CCCN)C
In short: as §1

[7] = compound: CC1=C(C=C(C=C1)NC(=O)C2=CC(=CC=C2)C(C)(C)C#N)NC3=CC4=C(C=C3)N=CN(C4=O)C
In short: as §1

[8] = compound: CC1=C(C=C(C=C1)NC(=O)C2=CC(=CC=C2)N(C)C)NC(=O)C3=CC=C(C=C3)O
In short: as §1

[9] = compound: CC1=CC=C(C=C1)SC2=C3C=C(SC3=CN=C2)C(=O)N
In short: as §1

[10] = compound: CC1=NC(=CC=C1)C2=C(N=C(N2)C(C)(C)C)C3=CC4=NC=CN=C4C=C3
In short: as §1

Nexturastat A = compound: CCCCN(Cc1ccc(C(=O)NO)cc1)C(=O)Nc1ccccc1 [Nexturastat A]
In short: as §1

vemurafenib = compound: CCCS(=O)(=O)Nc1ccc(F)c(C(=O)c2c[nH]c3ncc(-c4ccc(Cl)cc4)cc23)c1F [vemurafenib]
In short: as §1

[11] = compound: CCCS(=O)(=O)Nc1ccc(F)c(C(=O)c2c[nH]c3ncc(Cl)cc23)c1F
In short: as §1

[12] = compound: CCCc1cc(C)[nH]c(=O)c1CNC(=O)c1cc(-c2ccnc(N3CCN(C)CC3)c2)cc2c1cnn2C(C)C
In short: as §1

givinostat = compound: CCN(CC)Cc1ccc2cc(COC(=O)Nc3ccc(C(=O)NO)cc3)ccc2c1 [givinostat]
In short: as §1

barasertib = compound: CCN(CCCOc1ccc2c(Nc3cc(CC(=O)Nc4cccc(F)c4)[nH]n3)ncnc2c1)CCOP(=O)(O)O [barasertib]
In short: as §1

Chain of UniProt P15559 (P15559 whole entry, looked up): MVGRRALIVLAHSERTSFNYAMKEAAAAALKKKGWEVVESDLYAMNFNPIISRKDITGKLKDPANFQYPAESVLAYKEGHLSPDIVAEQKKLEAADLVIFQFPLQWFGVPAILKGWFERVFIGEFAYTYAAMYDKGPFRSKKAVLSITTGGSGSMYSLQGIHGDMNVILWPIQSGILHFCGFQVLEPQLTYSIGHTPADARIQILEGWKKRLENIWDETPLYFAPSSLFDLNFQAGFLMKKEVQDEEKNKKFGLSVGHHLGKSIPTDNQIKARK
Chain of UniProt O95182 (O95182 whole entry, looked up): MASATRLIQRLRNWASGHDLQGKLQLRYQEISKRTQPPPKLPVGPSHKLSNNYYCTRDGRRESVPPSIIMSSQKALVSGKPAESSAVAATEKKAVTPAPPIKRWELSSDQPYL
Chain of UniProt P03886 (P03886 whole entry, looked up): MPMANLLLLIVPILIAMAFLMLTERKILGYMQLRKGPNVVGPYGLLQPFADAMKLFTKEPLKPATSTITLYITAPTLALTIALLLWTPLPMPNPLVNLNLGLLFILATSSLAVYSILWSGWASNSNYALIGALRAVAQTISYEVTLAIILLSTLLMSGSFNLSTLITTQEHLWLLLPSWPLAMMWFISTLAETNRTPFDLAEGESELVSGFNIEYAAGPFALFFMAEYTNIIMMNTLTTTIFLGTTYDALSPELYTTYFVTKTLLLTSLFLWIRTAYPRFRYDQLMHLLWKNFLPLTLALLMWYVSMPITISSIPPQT
Chain of UniProt Q9Y2I1 (Q9Y2I1 whole entry, looked up): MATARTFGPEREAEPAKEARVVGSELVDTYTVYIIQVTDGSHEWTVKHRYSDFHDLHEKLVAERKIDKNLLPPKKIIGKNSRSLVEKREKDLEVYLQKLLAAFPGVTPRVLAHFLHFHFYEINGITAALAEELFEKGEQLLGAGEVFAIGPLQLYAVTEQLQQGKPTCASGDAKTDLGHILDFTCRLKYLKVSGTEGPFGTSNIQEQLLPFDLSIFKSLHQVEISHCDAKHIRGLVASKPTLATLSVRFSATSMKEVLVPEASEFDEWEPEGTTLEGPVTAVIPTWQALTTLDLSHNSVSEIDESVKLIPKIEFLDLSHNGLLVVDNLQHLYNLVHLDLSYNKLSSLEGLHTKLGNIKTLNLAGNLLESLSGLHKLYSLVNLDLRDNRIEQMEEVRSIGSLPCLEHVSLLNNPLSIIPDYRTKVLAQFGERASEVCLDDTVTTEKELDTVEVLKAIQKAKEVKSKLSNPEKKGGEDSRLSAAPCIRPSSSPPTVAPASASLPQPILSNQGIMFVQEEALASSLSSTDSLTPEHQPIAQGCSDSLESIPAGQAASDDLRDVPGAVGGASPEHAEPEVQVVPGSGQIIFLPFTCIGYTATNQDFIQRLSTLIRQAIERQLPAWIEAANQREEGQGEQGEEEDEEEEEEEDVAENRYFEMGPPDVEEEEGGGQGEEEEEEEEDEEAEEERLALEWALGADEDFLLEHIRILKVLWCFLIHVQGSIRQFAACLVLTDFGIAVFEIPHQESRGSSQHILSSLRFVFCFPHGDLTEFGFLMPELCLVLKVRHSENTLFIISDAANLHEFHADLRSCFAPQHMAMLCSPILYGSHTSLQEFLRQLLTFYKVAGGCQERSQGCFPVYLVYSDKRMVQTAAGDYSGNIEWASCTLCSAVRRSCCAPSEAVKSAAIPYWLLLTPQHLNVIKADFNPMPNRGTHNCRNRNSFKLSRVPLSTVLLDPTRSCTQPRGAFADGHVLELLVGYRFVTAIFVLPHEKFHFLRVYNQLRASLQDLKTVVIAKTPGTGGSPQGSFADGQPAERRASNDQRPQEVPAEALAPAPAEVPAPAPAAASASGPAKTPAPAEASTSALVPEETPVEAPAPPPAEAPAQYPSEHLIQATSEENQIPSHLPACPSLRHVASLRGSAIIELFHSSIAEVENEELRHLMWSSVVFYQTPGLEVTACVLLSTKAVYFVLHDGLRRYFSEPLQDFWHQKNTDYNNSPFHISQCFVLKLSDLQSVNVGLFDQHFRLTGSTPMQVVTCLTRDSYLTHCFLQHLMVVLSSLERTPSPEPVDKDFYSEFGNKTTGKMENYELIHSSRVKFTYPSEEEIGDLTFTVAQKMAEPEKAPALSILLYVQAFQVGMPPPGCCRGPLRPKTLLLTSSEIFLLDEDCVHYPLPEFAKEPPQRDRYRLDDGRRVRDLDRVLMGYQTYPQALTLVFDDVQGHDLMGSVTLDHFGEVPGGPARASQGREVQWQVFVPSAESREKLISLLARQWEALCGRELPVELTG
Chain of UniProt O75251 (O75251 whole entry, looked up): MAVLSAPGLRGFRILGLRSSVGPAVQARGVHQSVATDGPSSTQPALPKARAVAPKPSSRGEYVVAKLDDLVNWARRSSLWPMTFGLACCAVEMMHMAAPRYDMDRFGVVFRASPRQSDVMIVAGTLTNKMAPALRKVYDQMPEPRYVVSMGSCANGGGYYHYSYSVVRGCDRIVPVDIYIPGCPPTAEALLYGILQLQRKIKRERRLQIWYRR
Chain of UniProt Q8WV92 (Q8WV92 whole entry, looked up): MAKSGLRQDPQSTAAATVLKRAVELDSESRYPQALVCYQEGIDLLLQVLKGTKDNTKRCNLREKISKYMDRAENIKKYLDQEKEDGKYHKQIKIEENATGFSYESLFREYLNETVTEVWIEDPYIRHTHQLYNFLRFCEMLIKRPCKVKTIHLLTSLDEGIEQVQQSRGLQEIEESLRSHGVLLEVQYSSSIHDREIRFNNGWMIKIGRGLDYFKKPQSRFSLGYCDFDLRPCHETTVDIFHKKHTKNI
Chain of UniProt Q9BW27 (Q9BW27 whole entry, looked up): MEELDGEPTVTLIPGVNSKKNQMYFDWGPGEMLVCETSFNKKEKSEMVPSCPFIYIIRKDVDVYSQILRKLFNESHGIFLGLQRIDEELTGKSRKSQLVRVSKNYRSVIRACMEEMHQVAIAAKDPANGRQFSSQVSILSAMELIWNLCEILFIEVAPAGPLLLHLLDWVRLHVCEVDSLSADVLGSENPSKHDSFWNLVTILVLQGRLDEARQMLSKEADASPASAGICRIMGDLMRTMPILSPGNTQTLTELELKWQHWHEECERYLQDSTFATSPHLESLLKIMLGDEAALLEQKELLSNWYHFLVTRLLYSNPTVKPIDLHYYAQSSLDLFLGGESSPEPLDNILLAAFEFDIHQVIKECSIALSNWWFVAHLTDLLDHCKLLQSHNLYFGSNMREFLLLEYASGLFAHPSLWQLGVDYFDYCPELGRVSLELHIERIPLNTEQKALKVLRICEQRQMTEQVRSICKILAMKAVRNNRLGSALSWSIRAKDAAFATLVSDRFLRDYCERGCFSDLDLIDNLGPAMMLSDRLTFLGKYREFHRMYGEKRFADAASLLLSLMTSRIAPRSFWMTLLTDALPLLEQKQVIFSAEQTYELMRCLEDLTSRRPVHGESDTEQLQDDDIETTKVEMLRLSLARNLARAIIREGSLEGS
Chain of UniProt P15531 (P15531 whole entry, looked up): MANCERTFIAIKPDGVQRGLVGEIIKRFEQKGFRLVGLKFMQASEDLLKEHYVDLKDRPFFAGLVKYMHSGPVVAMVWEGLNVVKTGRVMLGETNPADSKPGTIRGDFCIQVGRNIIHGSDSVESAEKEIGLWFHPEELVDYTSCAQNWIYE
Chain of UniProt P04181 (P04181 whole entry, looked up): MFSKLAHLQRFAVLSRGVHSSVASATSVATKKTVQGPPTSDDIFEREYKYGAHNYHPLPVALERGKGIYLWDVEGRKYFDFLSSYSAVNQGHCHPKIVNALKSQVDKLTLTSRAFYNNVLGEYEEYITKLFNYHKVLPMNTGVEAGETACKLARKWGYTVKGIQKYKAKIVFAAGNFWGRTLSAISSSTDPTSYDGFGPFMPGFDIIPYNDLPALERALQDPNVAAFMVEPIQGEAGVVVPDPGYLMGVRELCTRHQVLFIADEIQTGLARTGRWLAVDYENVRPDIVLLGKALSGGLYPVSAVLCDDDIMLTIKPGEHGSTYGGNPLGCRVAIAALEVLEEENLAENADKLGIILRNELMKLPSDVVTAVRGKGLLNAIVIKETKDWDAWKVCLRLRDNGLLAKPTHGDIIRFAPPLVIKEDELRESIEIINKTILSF
Chain of UniProt Q96BN8 (Q96BN8 whole entry, looked up): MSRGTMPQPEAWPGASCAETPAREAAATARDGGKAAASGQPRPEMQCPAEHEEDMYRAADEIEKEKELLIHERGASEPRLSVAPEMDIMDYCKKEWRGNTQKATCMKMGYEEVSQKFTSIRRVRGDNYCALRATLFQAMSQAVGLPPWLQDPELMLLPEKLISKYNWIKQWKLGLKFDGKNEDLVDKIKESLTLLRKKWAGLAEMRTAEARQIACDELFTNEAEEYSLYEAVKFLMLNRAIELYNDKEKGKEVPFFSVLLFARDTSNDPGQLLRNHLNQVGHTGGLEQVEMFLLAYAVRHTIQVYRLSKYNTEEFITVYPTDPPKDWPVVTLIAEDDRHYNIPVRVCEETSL
Chain of UniProt O60551 (O60551 whole entry, looked up): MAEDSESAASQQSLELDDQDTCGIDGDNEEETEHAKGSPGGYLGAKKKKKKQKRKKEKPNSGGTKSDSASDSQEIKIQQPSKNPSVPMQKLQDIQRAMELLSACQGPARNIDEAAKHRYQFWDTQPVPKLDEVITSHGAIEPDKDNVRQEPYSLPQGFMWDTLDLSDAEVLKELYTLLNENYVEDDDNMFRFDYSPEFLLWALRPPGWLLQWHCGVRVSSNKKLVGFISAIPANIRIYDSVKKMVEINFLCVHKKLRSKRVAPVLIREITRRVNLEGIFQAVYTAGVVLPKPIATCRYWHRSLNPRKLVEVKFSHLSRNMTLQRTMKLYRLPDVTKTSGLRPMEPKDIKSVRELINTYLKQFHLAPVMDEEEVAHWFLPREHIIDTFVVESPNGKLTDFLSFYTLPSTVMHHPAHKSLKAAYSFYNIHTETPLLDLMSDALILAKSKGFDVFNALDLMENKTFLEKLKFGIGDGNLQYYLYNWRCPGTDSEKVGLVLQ

Target | log2 fold change (IRAK-1-4 Inhibitor I) | log2 fold change (ibrutinib) | log2 fold change [1] | log2 fold change (ralimetinib) | log2 fold change [2] | log2 fold change [3] | log2 fold change [4] | log2 fold change (pinometostat) | log2 fold change [5] | log2 fold change [6] | log2 fold change [7] | log2 fold change [8] | log2 fold change [9] | log2 fold change [10] | log2 fold change (Nexturastat A) | log2 fold change (vemurafenib) | log2 fold change [11] | log2 fold change [12] | log2 fold change (givinostat) | log2 fold change (barasertib)
NISCH (UniProt Q9Y2I1) | 0.053 | 0 | -0.037 | 0.02 | 0.007 | -0.429 | 0.028 | 0.047 | 0.018 | 0.004 | 0.009 | -0.07 | -0.054 | -0.018 | 0.094 | 0.055 | 0.116 | -0.077 | 0.032 | 0.075
MT-ND1 (UniProt P03886) | 0.104 | -0.009 | -0.072 | 0.071 | -0.142 | -0.142 | -0.102 | -0.092 | -0.115 | 0.119 | -0.002 | 0.028 | -0.008 | -0.034 | 0.021 | 0.168 | 0.208 | 0.019 | 0.057 | 0.127
NMT2 (UniProt O60551) | 0.006 | 0.064 | -0.031 | -0.017 | -0.022 | -0.125 | -0.019 | 0.053 | 0.037 | 0.01 | 0.006 | 0.018 | 0.237 | 0.024 | -0.037 | -0.034 | 0.031 | 0.02 | -0.233 | 0
NUP85 (UniProt Q9BW27) | -0.011 | -0.027 | -0.058 | -0.036 | -0.013 | -0.048 | -0.026 | -0.033 | 0.04 | 0.015 | -0.02 | 0.025 | 0.102 | -0.001 | -0.041 | 0.01 | 0.019 | -0.02 | 0.015 | 0.017
NDUFA7 (UniProt O95182) | 0.169 | 0.024 | -0.014 | -0.017 | -0.192 | -0.063 | 0.158 | 0.074 | 0.038 | 0.033 | -0.013 | 0 | -0.007 | -0.021 | -0.035 | -0.045 | 0.019 | -0.079 | -0.024 | -0.011
NCAPG (UniProt Q9BPX3) | -0.092 | -0.033 | 0.084 | 0.038 | -0.126 | -0.197 | -0.005 | -0.003 | -0.011 | 0.016 | 0.086 | -0.074 | 0.027 | 0.038 | 0.011 | 0.056 | 0.091 | 0.064 | 0.081 | 0.064
NOL11 (UniProt Q9H8H0) | 0.036 | 0.031 | 0.002 | -0.028 | 0.037 | 0.21 | -0.017 | -0.014 | -0.002 | 0.304 (active) | -0.023 | 0.029 | 0.004 | 0.013 | -0.024 | -0.026 | 0.003 | -0.016 | 0.015 | -0.021
NTMT1 (UniProt Q9BV86) | 0 | 0.011 | -0.046 | -0.02 | -0.053 | 0.095 | -0.052 | -0.029 | -0.082 | 0.157 | 0.05 | 0.037 | -0.003 | -0.034 | -0.042 | 0.062 | 0.012 | -0.073 | -0.066 | 0.019
MITD1 (UniProt Q8WV92) | -0.043 | 0.03 | 0 | -0.002 | -0.296 | -0.77 (active) | -0.002 | 0.082 | -0.101 | 0.047 | -0.124 | 0.072 | -0.043 | -0.043 | -0.026 | 0.069 | 0 | -0.093 | -0.047 | 0.042
OTULIN (UniProt Q96BN8) | 0.021 | -0.025 | -0.003 | -0.01 | -0.059 | -0.362 (active) | 0.024 | 0.034 | -0.02 | 0.008 | 0.03 | 0.002 | 0.035 | 0.015 | -0.17 | -0.023 | 0.171 | -0.018 | 0.039 | 0.105
NME1 isoform 2 (UniProt P15531) | 0.021 | 0.107 | -0.007 | -0.035 | 0.03 | 0.041 | 0.032 | -0.017 | -0.192 | 0.038 | -0.054 | 0.047 | 0.029 | -0.006 | -0.067 | -0.003 | -0.045 | -0.092 | -0.07 | -0.108
OAT (UniProt P04181) | 0.044 | -0.006 | -0.044 | -0.053 | -0.113 | -0.245 (active) | 0.007 | -0.027 | -0.006 | -0.007 | 0.087 | 0.014 | 0.02 | 0.042 | -0.01 | 0.011 | -0.023 | -0.011 | 0.045 | 0.061
NQO1 (UniProt P15559) | 0.001 | -0.053 | 0.044 | 0.001 | -0.029 | -0.035 | -0.045 | -0.02 | -0.038 | -0.01 | 0.075 | -0.023 | 0.032 | 0.025 | -0.049 | 0.027 | -0.007 | 0.039 | -0.01 | 0.036
MRPS25 (UniProt P82663) | -0.059 | 0.12 | -0.021 | -0.007 | 0.074 | -0.071 | 0.017 | -0.018 | -0.106 | -0.091 | 0.033 | -0.009 | 0.085 | 0.078 | 0.012 | -0.089 | 0.078 | -0.082 | 0.049 | -0.02
NDUFS7 (UniProt O75251) | 0.045 | -0.04 | -0.016 | -0.1 | -0.1 | -0.086 | 0.05 | -0.03 | -0.005 | 0.043 | 0.008 | 0.004 | 0.017 | 0.025 | -0.019 | -0.025 | 0.028 | -0.039 | 0.113 | 0.016
ORC3 isoform 2 (UniProt Q9UBD5) | -0.113 | -0.015 | -0.132 | -0.059 | -0.383 | -0.338 | -0.013 | 0.012 | 0.045 | -0.049 | -0.027 | -0.056 | 0.146 | 0.075 | -0.124 | 0.012 | 0.143 | 0.044 | 0.145 | 0.178
